# Results as given in PubChem BioAssay (Tox21).
# “And” between values parts separate entries of the source, which are not always exact repeats. Identical values can stand only once. Results filed as inconclusive are left out. Entries that show only a call come without a potency. Where a structure was tested more than once in an assay, its records may differ in their call. The source made the active and inactive calls. Unless noted, calls follow the shape of the dose curve; as a rule, active = well fitted curve in the direction sought with a large enough effect in the repeat runs; inconclusive = weak or mixed curves; inactive = no such curve, though single readings can be large; an effect the other way counts as inactive or inconclusive.
# Experiments:
# [1] = qHTS assay to identify small molecule antagonists of the estrogen receptor alpha (ER-alpha) signaling pathway using the BG1 cell line in the presence of 0.1 nM 17-beta-estradiol - cell viability counter screen (AID 1259241); also: nearly all actives have a fitted effect of over 40% in size
# Method in brief: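 CellTiter-Fluor read (30 min, 37C) on ER-alpha/ERE-luc VM7Luc4E2 cells; 22 hr compound treatment; agonist 0.1 nM E2 final; same-well multiplex.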
# [2] = qHTS assay to identify small molecule antagonists of the androgen receptor (AR) signaling pathway using the MDA cell line in the presence of 0.5 nM R1881 - cell viability counter screen (AID 1259242); also: nearly all actives have a fitted effect of over 45% in size; also: potency is read from the fitted curve at half-maximal effect
# Method in brief: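 MDA-kb2 cells (human breast carcinoma, stably carrying MMTV-luciferase reporter) were exposed to compounds with 0.5 nM R1881 (final) for 16 hr at 37C, 0% CO2; viability then read as live-cell protease fluorescence (CellTiter-Fluor, 30 min) in the same wells.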
# [3] = molecular target: Androgen receptor (Homo sapiens) (UniProt P10275); experiment: qHTS assay to identify small molecule antagonists of the androgen receptor (AR) signaling pathway using the MDA cell line in the presence of 0.5 nM R1881 (AID 1259243); also: nearly all actives have a fitted effect of over 50% in size; also: potency is read from the fitted curve at half-maximal effect
# Androgen receptor (Homo sapiens), sequence (P10275 whole entry, looked up): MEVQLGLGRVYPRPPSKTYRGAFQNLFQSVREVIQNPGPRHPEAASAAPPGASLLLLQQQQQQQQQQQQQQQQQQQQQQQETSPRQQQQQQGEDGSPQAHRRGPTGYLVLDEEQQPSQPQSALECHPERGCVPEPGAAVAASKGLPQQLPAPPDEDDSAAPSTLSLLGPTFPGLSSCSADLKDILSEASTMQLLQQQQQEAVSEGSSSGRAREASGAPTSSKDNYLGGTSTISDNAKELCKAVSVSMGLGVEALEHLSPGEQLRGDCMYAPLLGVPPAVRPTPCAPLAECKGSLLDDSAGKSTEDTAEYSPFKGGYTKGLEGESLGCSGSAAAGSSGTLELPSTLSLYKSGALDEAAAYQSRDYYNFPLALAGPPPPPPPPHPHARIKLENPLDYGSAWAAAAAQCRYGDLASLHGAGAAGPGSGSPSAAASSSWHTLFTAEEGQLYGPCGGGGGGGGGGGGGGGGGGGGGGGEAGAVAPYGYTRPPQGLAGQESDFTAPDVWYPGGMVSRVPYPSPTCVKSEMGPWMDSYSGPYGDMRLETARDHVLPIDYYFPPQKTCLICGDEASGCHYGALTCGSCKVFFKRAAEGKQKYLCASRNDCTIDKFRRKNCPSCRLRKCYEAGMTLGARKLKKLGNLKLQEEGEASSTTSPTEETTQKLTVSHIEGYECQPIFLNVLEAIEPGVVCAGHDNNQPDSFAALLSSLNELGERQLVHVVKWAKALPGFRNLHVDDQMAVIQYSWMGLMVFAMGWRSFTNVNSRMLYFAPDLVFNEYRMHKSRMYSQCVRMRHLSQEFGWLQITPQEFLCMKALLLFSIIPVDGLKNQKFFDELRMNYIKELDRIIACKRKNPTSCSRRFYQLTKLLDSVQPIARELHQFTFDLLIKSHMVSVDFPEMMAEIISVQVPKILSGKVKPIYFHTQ
# Method in brief: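 MDA-kb2 human breast carcinoma cells carrying an MMTV-luciferase reporter (AR- and GR-responsive) were plated, rested 5 hr at 37C, dosed with compounds, then stimulated with 0.5 nM R1881 (final) for 16 hr; luminescence was read after ONE-Glo.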
# [4] = molecular target: Estrogen receptor (Homo sapiens) (UniProt P03372); experiment: qHTS assay to identify small molecule antagonists of the estrogen receptor alpha (ER-alpha) signaling pathway using the BG1 cell line in the presence of 0.1 nM 17-beta-estradiol (AID 1259244); also: nearly all actives have a fitted effect of over 50% in size; also: potency is read from the fitted curve at half-maximal effect
# Estrogen receptor (Homo sapiens), sequence (P03372 whole entry, looked up): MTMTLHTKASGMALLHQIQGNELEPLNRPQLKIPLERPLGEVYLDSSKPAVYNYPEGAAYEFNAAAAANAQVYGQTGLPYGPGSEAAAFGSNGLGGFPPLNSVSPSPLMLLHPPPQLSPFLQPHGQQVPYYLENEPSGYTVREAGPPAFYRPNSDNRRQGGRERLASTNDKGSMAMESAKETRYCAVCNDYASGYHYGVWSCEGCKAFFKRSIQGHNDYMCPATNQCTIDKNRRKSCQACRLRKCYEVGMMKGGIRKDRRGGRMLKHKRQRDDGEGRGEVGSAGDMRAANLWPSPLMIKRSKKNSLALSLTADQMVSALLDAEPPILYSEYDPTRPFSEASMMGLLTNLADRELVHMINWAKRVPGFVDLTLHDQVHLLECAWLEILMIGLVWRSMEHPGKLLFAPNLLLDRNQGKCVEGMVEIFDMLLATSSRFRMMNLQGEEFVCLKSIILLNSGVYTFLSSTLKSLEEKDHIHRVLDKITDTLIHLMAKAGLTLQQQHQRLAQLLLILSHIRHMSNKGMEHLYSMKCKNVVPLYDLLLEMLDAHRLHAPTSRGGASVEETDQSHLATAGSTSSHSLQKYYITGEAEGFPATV
# Method in brief: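 VM7Luc4E2 cells (endogenous full-length ER-alpha, stable 4xERE-luciferase) were grown 5 days in phenol red-free medium with charcoal-stripped FBS, then exposed 22 h at 37C to compounds plus 0.1 nM (final) 17beta-estradiol; ONE-Glo luminescence read-out.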
# [5] = qHTS assay to identify small molecule phospholipidosis (PLD) inducers (AID 1259344; active = well fitted curve in the direction sought with a large enough effect; an effect the other way counts as inactive or inconclusive)
# Method in brief: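 HepG2 cells on collagen I, attached 4 h at 37 C, were co-treated with compound and LipidTOX Red dye for 24 h at 37 C, then fixed with paraformaldehyde plus Hoechst 33342 and imaged by high-content microscopy for phospholipid accumulation.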
# [6] = qHTS assay to identify small molecule HDAC inhibitors (AID 1259364); also: nearly all actives have a fitted effect of over 45% in size; also: potency is read from the fitted curve at half-maximal effect
# Method in brief: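 Wild-type HCT-116 cells were plated overnight, exposed to compounds for 2 h at 37 °C, then given HDAC-Glo class I/II luminogenic reagent for 30 min at room temperature before luminescence was read.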
# [7] = qHTS assay to identify small molecule HDAC inhibitors - cell viability counter screen (AID 1259365); also: series mostly up to about 92 µM; nearly all actives have a fitted effect of over 50% in size
# Method in brief: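 To flag cytotoxic hits, 1,500 wild-type HCT-116 cells per well, plated the day before, receive test compounds for 2hr at 37 C before CellTiter-Glo reagent and a luminescence read.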
# [8] = qHTS assay to identify small molecule agonists of the sonic hedgehog signaling (Shh) pathway - cell viability counter screen (AID 1259366); also: nearly all actives have a fitted effect of over 50% in size; also: potency is read from the fitted curve at half-maximal effect
# Method in brief: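 Fluorescence from CellTiter-Fluor reports live cells in this counter screen. NIH/3T3-derived Gli1-Luc reporter cells receive test compounds for 24hr at 37C; reagent goes in at 23hr.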
# [9] = qHTS assay to identify small molecule antagonists of the sonic hedgehog signaling (Shh) pathway - cell viability counter screen (AID 1259367); also: nearly all actives have a fitted effect of over 55% in size; also: potency is read from the fitted curve at half-maximal effect
# Method in brief: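 NIH/3T3-derived Gli1-Luc reporter cells (2,000 per well) rested 4 hr at 37 C, then received DMSO compounds plus conditioned medium. After 23 hr of treatment, CellTiter-Fluor was added for 1 hr at 37C and fluorescence read.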
# [10] = qHTS assay to identify small molecule agonists of the sonic hedgehog signaling (Shh) pathway (AID 1259368; calls by dose curve; also: series mostly up to about 92 µM; nearly all actives have a fitted effect of over 15% in size)
# Method in brief: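 NIH/3T3-derived 3T3Gli1-Luc cells carrying a stably integrated Gli1 response element–firefly luciferase reporter were plated, left 4 hr at 37 C, then given compounds in DMSO for 24 hr. Luminescence was read 30 min after adding luciferase reagent.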
# [11] = qHTS assay to identify small molecule antagonists of the sonic hedgehog signaling (Shh) pathway (AID 1259369; calls by dose curve; also: nearly all actives have a fitted effect of over 45% in size; also: potency is read from the fitted curve at half-maximal effect)
# Method in brief: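 NIH/3T3-derived 3T3Gli1-Luc cells with stably integrated Gli1-Luc reporter were preincubated 4hr at 37 C, then given compounds in DMSO plus Shh conditioned medium and incubated 24hr. Firefly luciferase luminescence read after 30min reagent at room temperature.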
# [12] = qHTS assay to identify small molecule agonists of the estrogen receptor beta (ER-beta) signaling pathway - cell viability counter screen (AID 1259380); also: nearly all actives have a fitted effect of over 30% in size; also: potency is read from the fitted curve at half-maximal effect
# Method in brief: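 ER-beta-UAS-bla HEK293T cells in medium with 2% charcoal-stripped FBS were preincubated 6 hr at 37C, dosed with compound in DMSO for 16 hr, then after the bla read, CellTiter-Glo was added for 30 min at room temperature; luminescence recorded.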
# [13] = molecular target: Androgen receptor (Homo sapiens) (UniProt P10275); experiment: qHTS assay to identify small molecule agonists of the androgen receptor (AR) signaling pathway in the presence of an antagonist (AID 1259381; calls by dose curve; also: nearly all actives have a fitted effect of over 15% in size; also: potency is read from the fitted curve at half-maximal effect)
# Method in brief: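 MDA-kb2 human breast carcinoma cells carrying an MMTV-luciferase reporter (AR- and GR-responsive) were treated with compounds at 15 concentrations plus 3.0uM final nilutamide for 16hr at 37C without CO2; luminescence was read after ONE-Glo addition.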
# [14] = qHTS assay to identify small molecule antagonists of the estrogen receptor beta (ER-beta) signaling pathway - cell viability counter screen (AID 1259382); also: nearly all actives have a fitted effect of over 55% in size; also: potency is read from the fitted curve at half-maximal effect
# Method in brief: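 ER-beta-UAS-bla HEK293T cells (2,000/well, 2% charcoal-stripped FBS) were pre-incubated 6 hr at 37C, then given compound plus 1nM final 17-beta-estradiol for 16 hr. Viability was read in the same wells by CellTiter-Glo luminescence after 30 min at room temperature.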
# [15] = molecular target: Estrogen receptor (Homo sapiens) (UniProt P03372); experiment: qHTS assay to identify small molecule agonists of the estrogen receptor alpha (ER-alpha) signaling pathway in the presence of an antagonist (AID 1259383; calls by dose curve; also: nearly all actives have a fitted effect of over 15% in size; also: potency is read from the fitted curve at half-maximal effect; as to activation: top concentration of the series differs between compounds)
# Method in brief: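 VM7Luc4E2 cells (endogenous full-length ER-alpha, 4×ERE-luciferase) were precultured 5 days in phenol red-free medium with 10% charcoal-stripped FBS, given 10.0nM ICI-182,780 (final), then treated with compounds at 15 concentrations for 22hr at 37C; luminescence read with ONE-Glo.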
# [16] = qHTS assay to identify small molecule agonists or antagonists of the thyroid stimulating hormone receptor (TSHR) signaling pathway - wild type cell line counter screen (AID 1259384; calls by dose curve)
# Method in brief: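 Wild-type HEK293 cells were plated 18 h at 37 C/5% CO2, pin-dosed with compound plus Ro20-1724 medium, held 30 min at room temperature, then given cAMP-d2 and anti-cAMP-cryptate; fluorescence was read after 1 h. Fifteen concentrations, triplicate.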
# [17] = molecular target: Estrogen receptor beta (Homo sapiens) (UniProt Q92731); experiment: qHTS assay to identify small molecule agonists of the estrogen receptor beta (ER-beta) signaling pathway (AID 1259377; active = well fitted activation curve with a large enough effect in the signal ratio in the repeat runs, not every such curve was filed as active; the % refers to the signal ratio; also: potency is read from the fitted curve at half-maximal effect)
# Estrogen receptor beta (Homo sapiens), sequence (Q92731 whole entry, looked up): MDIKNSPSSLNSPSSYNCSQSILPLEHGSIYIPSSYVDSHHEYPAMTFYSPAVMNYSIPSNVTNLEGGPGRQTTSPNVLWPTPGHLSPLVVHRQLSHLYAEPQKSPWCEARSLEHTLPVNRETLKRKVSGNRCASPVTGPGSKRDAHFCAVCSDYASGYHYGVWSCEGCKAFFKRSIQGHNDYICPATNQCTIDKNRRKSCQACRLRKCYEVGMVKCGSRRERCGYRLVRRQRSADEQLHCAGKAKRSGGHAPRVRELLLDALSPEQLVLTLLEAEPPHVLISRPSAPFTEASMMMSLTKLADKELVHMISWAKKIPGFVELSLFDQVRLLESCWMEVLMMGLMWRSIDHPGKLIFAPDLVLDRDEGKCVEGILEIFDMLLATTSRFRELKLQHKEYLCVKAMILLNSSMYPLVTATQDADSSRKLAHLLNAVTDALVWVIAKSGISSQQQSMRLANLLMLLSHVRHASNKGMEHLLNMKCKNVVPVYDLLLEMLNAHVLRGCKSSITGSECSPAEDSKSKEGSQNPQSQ
# Method in brief: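 Screening used GripTite ER-beta-UAS-bla cells held in 2% charcoal-stripped FBS medium. After overnight (16 hr) compound incubation at 37C, beta-lactamase activity was detected with a FRET substrate by fluorescence.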
# [18] = molecular target: Estrogen receptor beta (Homo sapiens) (UniProt Q92731); experiment: qHTS assay to identify small molecule antagonists of the estrogen receptor beta (ER-beta) signaling pathway (AID 1259378; active = well fitted inhibition curve with a large enough effect in the signal ratio in the repeat runs, not every such curve was filed as active; the % refers to the signal ratio; also: potency is read from the fitted curve at half-maximal effect)
# Method in brief: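 ER-beta-UAS-bla HEK293T (GripTite) cells in 2% charcoal-stripped FBS medium were preincubated 6 hr at 37C, dosed with compound, then stimulated with 1 nM E2 (final) for 16 hr; beta-lactamase reporter read by B/G FRET fluorescence after 2 hr substrate loading.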
# [19] = qHTS assay to identify small molecule agonists of the androgen receptor (AR) signaling pathway in the presence of an antagonist - cell viability counter screen (AID 1259379); also: nearly all actives have a fitted effect of over 25% in size; also: potency is read from the fitted curve at half-maximal effect
# Method in brief: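 MDA-kb2 human breast carcinoma cells (stable MMTV-luciferase, AR/GR responsive) were seeded 3,000 cells/well, pre-incubated 5 hr at 37C without CO2, then given 3.0uM nilutamide and compounds at 15 concentrations for 16 hr. Viability was read by CellTiter-Fluor fluorescence.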
# [20] = A CellTox Green Cytotoxicity Assay to monitor cytotoxicity in HepG2 cells - 8 hour (AID 1224890); also: nearly all actives have a fitted effect of over 45% in size
# Method in brief: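 HepG2 cells were seeded together with the CellTox Green dye at 600 cells/well, left 5 h at 37 C/5% CO2, then given compounds in DMSO. Fluorescence from dye bound to dead-cell DNA was read repeatedly over 40 h of treatment at 37 C.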
SMILES,Potency [1],Potency [2],Potency [3],Potency [4],outcome [5],Potency [6],outcome [7],Potency [8],Potency [9],Potency [10],Potency [11],Potency [12],Potency [13],Potency [14],Potency [15],outcome [16],Potency [17],Potency [18],Potency [19],Potency [20]
CCN(CC)C(=O)/C(Cl)=C(\C)OP(=O)(OC)OC,inactive,inactive,inactive,inactive,inactive,inactive,inactive,inactive,inactive,inactive,inactive,inactive,inactive,inactive,inactive,inactive,,,,
COP(=S)(OC)Oc1cc(Cl)c(Cl)cc1Cl,inactive,inactive,54.1 µM (active) and inactive,inactive,inactive,,inactive,inactive,inactive,inactive,inactive,inactive,inactive,inactive,inactive,inactive,inactive,inactive,inactive,
N#CCCCl,inactive,inactive,,,,inactive,inactive,inactive,inactive,inactive,inactive,inactive,,inactive,,inactive,,,inactive,inactive
Oc1cc(Cl)ccc1Cl,inactive,inactive,,,,inactive,inactive,inactive,,inactive,inactive,inactive,,inactive,,inactive,,,inactive,inactive
O=[N+]([O-])c1c(Cl)c(Cl)c(Cl)c(Cl)c1Cl,inactive,,27.2 µM (active) and 27.3 µM (active),inactive,,,inactive,inactive and 43.3 µM (active),inactive,inactive,inactive,inactive,inactive,inactive,inactive,,inactive,inactive,60.8 µM (active) and 48.6 µM (active),inactive
CCOC(=S)S,inactive,inactive,,,,inactive,inactive,38.6 µM (active) and 20.6 µM (active),,inactive,10.9 µM (active) and 13 µM (active),10.3 µM (active),,,,inactive,inactive,,inactive,inactive
Oc1cc(Cl)c(Cl)cc1Cl,inactive,inactive,,,inactive,inactive,inactive,inactive,inactive,inactive,inactive,inactive,,inactive,,inactive,inactive,inactive,inactive,inactive
Nc1ccc(-c2ccc(N)c(N)c2)cc1N,inactive,inactive,,,,54.3 µM (active),inactive,,inactive,inactive,13.6 µM (active),,,inactive,,inactive,inactive,48.4 µM (active),,inactive
COc1ccc(C(CN(C)C)C2(O)CCCCC2)cc1 (stereo not drawn),inactive,inactive,,,inactive,inactive,inactive,inactive,inactive,inactive,inactive,inactive,,inactive,,inactive,,,inactive,inactive
C[C@]12CCC(=O)C[C@@H]1CC[C@@H]1[C@@H]2CC[C@]2(C)[C@@H](O)CC[C@@H]12,inactive,inactive,,,inactive,,inactive,inactive,,inactive,17 µM (active) and 13.7 µM (active),13.5 µM (active) and 12.2 µM (active),,,,,853 nM (active) and 546 nM (active),,67.8 µM (active) and inactive,inactive
C=CCc1ccc(OC)cc1,inactive,inactive,,,,inactive,inactive,inactive,inactive,inactive,inactive,inactive,,inactive,,inactive,inactive,inactive,,inactive
CC(C)(C)c1ccccc1O,inactive,inactive,,,,inactive,inactive,inactive,inactive,inactive,inactive,inactive,,inactive,,,inactive,inactive,,
CCC(C)c1cc([N+](=O)[O-])cc([N+](=O)[O-])c1O (stereo not drawn),,inactive and 15.4 µM (active),,inactive and 17.2 µM (active),,,inactive,inactive and 43.3 µM (active),inactive and 24.3 µM (active),inactive,inactive and 12.2 µM (active),inactive,,inactive,inactive,inactive,inactive,inactive,inactive and 21.7 µM (active),
Cc1ccccc1[N+](=O)[O-],inactive,inactive,,inactive,,inactive,inactive,inactive,inactive,inactive,inactive,inactive,,inactive,inactive,inactive,inactive,inactive,,
CCCCCc1cc(O)cc(O)c1,inactive,inactive,,,,inactive,inactive,inactive and 30.6 µM (active),,inactive,24.4 µM (active) and 19.3 µM (active),inactive,,inactive,,inactive,,,,
CCOP(=S)(OCC)O/N=C(\C#N)c1ccccc1,inactive,inactive,,,inactive,,inactive,inactive,,inactive,inactive,inactive,,inactive,,inactive,inactive,inactive,inactive,
CC(C)(OOC(C)(C)c1ccccc1)c1ccccc1,inactive,inactive,24 µM (active),,,,inactive,inactive,,inactive,inactive,inactive,inactive,inactive,,inactive,inactive,,,
CC(C)(c1cc(Cl)c(O)c(Cl)c1)c1cc(Cl)c(O)c(Cl)c1,inactive,inactive,,,,inactive,inactive,inactive,,inactive,30.6 µM (active) and 34.4 µM (active),inactive,,inactive,,inactive,,,inactive,
O=[N+]([O-])c1cccc2ccccc12,inactive,inactive,,inactive,,inactive,inactive,inactive,inactive,inactive,inactive,inactive,,inactive,inactive,inactive,inactive,inactive,inactive,
Oc1cc(Cl)ccc1Oc1ccc(Cl)cc1Cl,inactive,31.4 µM (active),,,inactive,inactive,inactive,31.4 µM (active) and inactive,,inactive,5.58 µM (active),39.5 µM (active),,41.8 µM (active),,,inactive,,27.9 µM (active),
Oc1ccc(-c2ccccc2)cc1,inactive,inactive,,inactive,,inactive,inactive,,inactive,inactive,inactive,,,inactive,inactive,inactive,,,,
CCC(=O)O[C@H]1CC[C@H]2[C@@H]3CCC4=CC(=O)CC[C@]4(C)[C@H]3CC[C@]12C,inactive,inactive,inactive,inactive,,,inactive,,inactive,inactive,30.6 µM (active) and 18.8 µM (active),68.6 µM (active),48.6 nM (active) and 47.3 nM (active),61.1 µM (active) and inactive,7.7 µM (active) and 9.44 µM (active),inactive,,,inactive,
N[C@@H](Cc1ccc(N(CCCl)CCCl)cc1)C(=O)O,inactive,inactive,,,inactive,,inactive,inactive,,inactive,inactive,inactive,,inactive,,inactive,inactive,inactive,,
NNC(N)=S,inactive,inactive,,63.5 µM (active) and inactive,,inactive,inactive,45 µM (active),,inactive,8.97 µM (active) and 12.2 µM (active),31.8 µM (active),,12.7 µM (active),inactive,inactive,inactive,11.3 µM (active) and 30.6 µM (active),inactive,
CCCCOCCOP(=O)(OCCOCCCC)OCCOCCCC,inactive,inactive,,inactive,,,inactive,inactive,,inactive,,24.4 µM (active),,,inactive,inactive,inactive,inactive,inactive,
